High-throughput results from PubChem BioAssay.
The list is not random: actives were taken first. Their share in the collection is about 12%.
BAZ2B inh = inhibitors of human BAZ2B bromodomain; Q9UIF8; Potency, µM (highest dose often 114 µM), hits mostly inhibitors; AlphaScreen BAZ2B-H3K14Ac peptide displacement; AID 504333; hit rate 4.4% among 360,000; note: nearly all actives have a fitted effect of over 60% in size
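AlphaScreen displacement: compounds (up to 110uM) incubated 30 min at room temperature with a preformed 50 nM BAZ2B/50 nM biotinylated H3K14Ac peptide complex in PBS pH 7.4 with Tween-20. Donor and acceptor beads at 10 ug/mL final added, 20 min light-protected before reading.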
G9a block = blocks human histone lysine methyltransferase G9a; Potency, µM (highest dose often 102 µM), actives largely listed as inhibitors; Q96KQ7; G9a H3K9 monomethylation, AlphaScreen, 2 h; hit rate 8.8% among 350,000; AID 504332; note: nearly all actives have a fitted effect of over 75% in size
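Using a bead-based AlphaScreen, monomethylated H3K9 product from 2 h room-temperature reactions (G9a 20 nM, peptide 500 nM, SAM 20 uM) was detected with 0.5 ug/mL rabbit anti-H3K9me1 antibody.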
Sfp inh = Sfp phosphopantetheinyl transferase inhibition; Q9F4F7; Biochemical Sfp PPTase activity, qHTS; Potency, µM, hits mostly inhibitors; hit rate 3.5% among 310,000; AID 1490;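 note: the enzyme is Sfp with the accession as filed and its product quenches rhodamine fluorescence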
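After 15 min at room temperature with compound, 15 nM Sfp received 5 uM rhodamine-CoA plus 12.5 uM BHQ-2-ybbR (50 mM Hepes pH 7.6, 10 mM MgCl2). Rate came from the fluorescence difference over 30 min, ex 525/em 598 nm.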
HP1b chromo inh = inhibitors of HP1-beta chromodomain binding to methylated histone tails; P83916; hit rate 0.56% among 390,000; AlphaScreen HP1-beta / biotin-H3K9me3 peptide binding; Potency, µM (titrated, usually from 114 µM), most hits filed as inhibitors; AID 540317; note: nearly all actives have a fitted effect of over 70% in size
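HP1-beta protein (50 nM final) preincubated 30 min at room temperature with biotinylated H3(1-18)K9me3 peptide (50 nM) in PBS pH 7.4, 0.01% Tween-20, then compound added for 30 min. AlphaScreen streptavidin donor/nickel chelate acceptor beads (10 ug/mL final), 30 min dark, luminescence read.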
PLK1 PBD block = inhibitors of human PLK1 polo-box domain binding; P53350; Plk1 PBD binding of FITC phosphopeptide, fluorescence polarization; AID 720504; Potency, µM, most hits filed as inhibitors; hit rate 2.8% among 360,000; note: series mostly up to about 57 µM; nearly all actives have a fitted effect of over 65% in size
Target sequence (P53350 whole entry, looked up, the tested form may be a part): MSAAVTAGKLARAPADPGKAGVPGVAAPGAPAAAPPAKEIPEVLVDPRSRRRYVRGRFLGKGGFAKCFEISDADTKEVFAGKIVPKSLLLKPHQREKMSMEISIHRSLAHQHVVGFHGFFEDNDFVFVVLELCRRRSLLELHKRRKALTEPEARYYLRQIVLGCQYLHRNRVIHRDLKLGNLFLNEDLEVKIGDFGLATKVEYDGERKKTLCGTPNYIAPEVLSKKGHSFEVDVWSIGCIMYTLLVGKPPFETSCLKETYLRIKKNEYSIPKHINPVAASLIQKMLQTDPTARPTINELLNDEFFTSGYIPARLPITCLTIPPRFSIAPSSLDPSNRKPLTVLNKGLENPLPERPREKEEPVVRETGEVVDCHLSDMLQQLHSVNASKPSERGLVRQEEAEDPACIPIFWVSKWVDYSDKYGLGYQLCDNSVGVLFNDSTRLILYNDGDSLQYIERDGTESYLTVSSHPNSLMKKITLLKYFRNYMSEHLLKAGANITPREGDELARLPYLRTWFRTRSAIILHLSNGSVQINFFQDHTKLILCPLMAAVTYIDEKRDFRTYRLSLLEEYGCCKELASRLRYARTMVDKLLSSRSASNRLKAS
JMJD2A Tudor inh = inhibitors of human JMJD2A Tudor domain | O75164 | hit rate 4.4% among 390,000 | AlphaScreen JMJD2A-Tudor / H3K4me3 peptide binding | Potency, µM (titrated, usually from 114 µM), usual class: inhibitors | AID 504339; note: nearly all actives have a fitted effect of over 50% in size
Numbers stand for hits; i = inactive; ? = inconclusive; nt = no result given; ! = not confirmed by another sample; [ ] = dose if it differs, or a comment. Calls come from the whole dose curve; as a rule, active = well fitted curve in the direction sought with a large enough effect; inconclusive = small, poorly fitted or top-dose-only effect, or another doubt; inactive = no such curve, though single readings can be large; an effect the other way counts as inactive or inconclusive.

SMILES	BAZ2B inh	G9a block	Sfp inh	HP1b chromo inh	PLK1 PBD block	JMJD2A Tudor inh
CCc1ccccc1N1C(=O)CC(=O)NC1=O	i	i	i	i	i	i
c1ccc(N2CC3(CCNCC3)C2)cc1	nt	i[12.7 µM]	i	nt	nt	nt
CN1C(=O)NC(=O)/C(=C\c2ccc([N+](=O)[O-])o2)C1=O	35.5µM	12.6µM	39.8µM	25.1µM	2.67µM	15.8µM
O=C1NC(=O)N(CCNc2ncc(C(F)(F)F)cc2Cl)C(=O)C1Cc1ccc(Cl)cc1 (stereo not given)	i	50µM	?	i	i	i
c1ccc(CCN2CCC(N3CCN(c4ccccc4)CC3)CC2)cc1	i	i	i	i	i	i
COC(=O)C1=C(c2cccc(C#N)c2)C[C@@H]2CC[C@H]1N2C(=O)NCC1CC1	i	i[0.501 µM]	nt	i	i	i
N[C@H](Cn1ccc(=O)c(O)c1)C(=O)O	nt	i[21.5 µM]	i	nt	nt	nt
O=c1[nH]c(=S)[nH]c(O)c1N=Nc1cccc(S(=O)(=O)N2CCOCC2)c1	i	50.1µM	i	i	i	i
O=c1c(O)c(-c2ccc(O)c(O)c2)oc2cc(O)cc(O)c12	?	13µM	56µM!	i	i	?
COC(=O)c1c(Sc2ccccc2)c2ccccc2n1C	i	i[0.501 µM]	i	i	i	i
CC1CN(c2ccccc2)NC1=O (stereo not given)	i	35µM	i	i	i	i
CN(C)CCN(Cc1ccccc1)c1ccnc(N(C)C)c1C#N	?	7.94µM	i	?	i	63.1µM
C=CCc1cccc(C=Nc2c[nH]c(=O)[nH]c2=O)c1O	?	i	i	i	26.7µM	39.8µM
CCOC(=O)C1(CCc2ccccc2)CCN(C2CCSCC2)CC1	i	nt	79.4µM	i	i	i
CC(CO)NC(=O)C1C=C2c3cccc4[nH]cc(c34)CC2N(C)C1 (stereo not given)	nt	15.8µM	i	nt	nt	nt
c1ccc2[nH]c(CCN3CCCCC3)nc2c1	nt	nt	nt	nt	i	nt
O=C(O)CNC1c2ccccc2CSc2ccccc21 (stereo not given)	nt	nt	nt	i	?	17.8µM
Cc1oc(-c2ccc(Cl)cc2)nc1CN1CCC(C(=O)NCCCN2CCN(c3cccc(Cl)c3)CC2)CC1	?	10µM	nt	i	nt	?
COc1ccc2cc1Oc1ccc(cc1)C[C@H]1c3cc(c(OC)cc3CCN1C)Oc1c(OC)c(OC)cc3c1[C@H](C2)N(C)CC3	i	i	i	i	i	50.1µM
Cc1ccc(Cl)c(O)c1	nt	i	i	nt	nt	nt
CC(C)(O)C1C2OC(=O)C1[C@]1(O)CC3O[C@@]34C(=O)OC2[C@@]14C (stereo not given in full)	nt	i[2.33 µM]	i	nt	nt	nt
COc1cc(C=C2C(=O)NC(=O)NC2=O)ccc1O	i	i[12.7 µM]	?	i	21µM	i
CCCCn1c(C)c(C(=O)OCC)c2c(CN3CCCC3)c(O)ccc21	i	39.8µM	i	i	i	i
CCCN1CCc2cc(O)cc3c2[C@H]1Cc1ccc(O)c(O)c1-3	nt	1.12µM	nt	11.2µM	i	12.6µM
COc1ccc(OCC(=O)N2CCN(C3CCC(c4ccccc4)CC3)CC2)cc1 (stereo not given)	50.1µM	?	i	?	i	20µM
SMILES	BAZ2B inh	G9a block	Sfp inh	HP1b chromo inh	PLK1 PBD block	JMJD2A Tudor inh
CCCCCc1nc2ccccc2c(=O)n1-c1ccc(C)cc1	i	i	nt	i	nt	i
CCOC(=O)C1(CCc2ccccc2)CCN(Cc2ccc3c(c2)OCCO3)CC1	i	i	i	i	i	i
C/C1=C/C(=O)O[C@@H]2C[C@@H](CC[C@H](C)/C=C\CC1)O[C@@](O)(C1CSC(=O)N1)C2 (stereo not given in full)	nt	nt	i	nt	nt	nt
CCc1ccc(NC(=O)CN2C(=O)C3(SCC(=O)N3c3ccc(F)c(F)c3)c3ccccc32)cc1 (stereo not given)	i	?	nt	i	nt	i
COC(=O)C[C@@](O)(CCC(C)(C)O)C(=O)O[C@@H]1C(OC)=C[C@]23CCCN2CCc2cc4c(cc2[C@@H]13)OCO4	nt	nt	i	nt	nt	nt
CC[C@H](C)[C@H](NC(=O)CN)C(=O)N[C@@H](CC(C)C)C(=O)NCC(=O)N[C@@H](Cc1ccccc1)C(=O)N[C@H](C(=O)N[C@@H](Cc1ccccc1)C(=O)N[C@H](C(=O)N[C@@H](CC(C)C)C(=O)O)[C@@H](C)O)C(C)C	nt	nt	i	nt	nt	nt
CCCN1CCc2cccc3c2C1Cc1ccc(O)c(O)c1-3 (stereo not given)	nt	1µM	56.2µM	nt	nt	nt
Cc1ccc(C[N+](C)(C)C)o1	nt	i	i	nt	nt	nt
